The source of these data is PubChem BioAssay.

Active and inactive are the calls of the source.

Experiment [1] in a line: compounds binding Alexa647 anti-His antibody – biochemical, small-molecule microarray, 635 nm fluorescence, artefact control for SMM control protein annotation, primary screen (AID 1128).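 Note: score merges feature fluorescence with signal-to-noise for each printed compound spot.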 To be noted: higher = more signal.
In experiment [2] the test system is Human papillomavirus type 1a E7 protein (residues 1-88). The experiment in a line: HPV1a E7 small-molecule binders, primary screen, biochemical, small-molecule microarray, residues 1-88, 635 nm (AID 1129). To be noted: small-molecule microarray binding, fluorescence 635 nm; higher = more signal.
The target of experiment [3] is Focal adhesion kinase 1 (Homo sapiens) (UniProt Q05397). The experiment in a line: PTK2 protein binding on printed compound slides – biochemical, small-molecule microarray, 635/667 nm fluorescence, BSA, DTT, primary screen (AID 1130).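 Note: composite of spot emission at 667 nm and signal to noise over triplicate slides.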 The following applies: 635 nm fluorescence, higher = more signal.
The subject of experiment [4] is Fibrinogen (Alexa647-labelled). The experiment in a line: Alexa647-fibrinogen binding to printed small molecules – biochemical, small-molecule microarray, 635/667 nm fluorescence, artefact control for SMM control-protein annotation, profiling panel (AID 1131).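 Note: z-score merges 667 nm fluorescence with per-spot signal-to-noise over triplicate slides.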 The following applies: fibrinogen-A647 binding fluorescence, higher = more signal.
Experiment [5] has as its target Follistatin (Homo sapiens) (UniProt P19883). In words: FST protein binding to printed compounds – biochemical, small-molecule microarray, 635/667 nm fluorescence, primary screen (AID 1132). The following applies: 635 nm fluorescence, higher = more signal.
Experiment [6] deals with Fibroblast growth factor 2 (Homo sapiens) (UniProt P09038). In words: basic fibroblast growth factor binding to printed compounds – biochemical, small-molecule microarray, 635/667 nm fluorescence, primary screen (AID 1133). The following applies: FGF2, fluorescence 635/667, higher = more signal.
Experiment [7] can be described thus: JC-1 mitochondrial potential readout, lung cancer cells – cell-based, A549, JC-1 fluorescence, basal, 24 h, 100 nL, profiling panel (AID 1138).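 Note: A549 lung adenocarcinoma cells under basal conditions with no added stimulus; test concentration not given here.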 The following applies: higher = more signal.
Another experiment concerns Lefty1. The experiment in a line: Lefty1 protein binding to printed compounds – biochemical, small-molecule microarray, 635/667 nm fluorescence, primary screen (AID 1139). To be noted: fluorescence 635/667, higher = more signal.
Experiment [8] deals with wheat germ agglutinin (Triticum aestivum), Alexa647-labelled. The experiment in a line: Alexa647-WGA lectin binding to printed small molecules – biochemical, small-molecule microarray, 635/667 nm fluorescence, artefact control for SMM control-protein annotation, profiling panel (AID 1140).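 Note: score merges 667 nm feature emission with signal to noise over triplicate slides.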 The following applies: WGA-A647 binding, 635 nm fluorescence, higher = more signal.
In experiment [9] the target is Luciferin 4-monooxygenase (Photinus pyralis) (UniProt P08659). In words: inhibition of purified Photinus pyralis luciferase – biochemical, luminescence, purified enzyme, 2006 set, primary screen (AID 1141).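 Note: cell-free assay with purified firefly luciferase at 100 ng per well in PBS; test concentration not given here.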 The following applies: purified firefly luciferase, SteadyGlo luminescence, 30 min; higher = more signal, called active from +8 up or from −8 down.
Chain of Luciferin 4-monooxygenase (Photinus pyralis) (P08659 whole entry, looked up): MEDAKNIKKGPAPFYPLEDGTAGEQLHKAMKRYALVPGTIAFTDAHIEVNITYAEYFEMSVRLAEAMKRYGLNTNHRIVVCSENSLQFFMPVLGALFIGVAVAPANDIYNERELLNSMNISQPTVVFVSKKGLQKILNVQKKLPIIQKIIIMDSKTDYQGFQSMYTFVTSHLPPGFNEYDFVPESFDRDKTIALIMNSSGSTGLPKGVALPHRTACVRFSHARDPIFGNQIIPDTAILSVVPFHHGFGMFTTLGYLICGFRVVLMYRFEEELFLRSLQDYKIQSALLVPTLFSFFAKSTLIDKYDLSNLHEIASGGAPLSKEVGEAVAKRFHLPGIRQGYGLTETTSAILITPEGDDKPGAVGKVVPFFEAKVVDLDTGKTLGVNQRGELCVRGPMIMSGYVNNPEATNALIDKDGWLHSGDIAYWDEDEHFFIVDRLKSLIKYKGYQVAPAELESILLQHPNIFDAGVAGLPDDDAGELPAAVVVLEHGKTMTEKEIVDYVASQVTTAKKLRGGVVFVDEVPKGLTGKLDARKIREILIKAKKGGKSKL

Chain of Focal adhesion kinase 1 (Homo sapiens) (Q05397 whole entry, looked up): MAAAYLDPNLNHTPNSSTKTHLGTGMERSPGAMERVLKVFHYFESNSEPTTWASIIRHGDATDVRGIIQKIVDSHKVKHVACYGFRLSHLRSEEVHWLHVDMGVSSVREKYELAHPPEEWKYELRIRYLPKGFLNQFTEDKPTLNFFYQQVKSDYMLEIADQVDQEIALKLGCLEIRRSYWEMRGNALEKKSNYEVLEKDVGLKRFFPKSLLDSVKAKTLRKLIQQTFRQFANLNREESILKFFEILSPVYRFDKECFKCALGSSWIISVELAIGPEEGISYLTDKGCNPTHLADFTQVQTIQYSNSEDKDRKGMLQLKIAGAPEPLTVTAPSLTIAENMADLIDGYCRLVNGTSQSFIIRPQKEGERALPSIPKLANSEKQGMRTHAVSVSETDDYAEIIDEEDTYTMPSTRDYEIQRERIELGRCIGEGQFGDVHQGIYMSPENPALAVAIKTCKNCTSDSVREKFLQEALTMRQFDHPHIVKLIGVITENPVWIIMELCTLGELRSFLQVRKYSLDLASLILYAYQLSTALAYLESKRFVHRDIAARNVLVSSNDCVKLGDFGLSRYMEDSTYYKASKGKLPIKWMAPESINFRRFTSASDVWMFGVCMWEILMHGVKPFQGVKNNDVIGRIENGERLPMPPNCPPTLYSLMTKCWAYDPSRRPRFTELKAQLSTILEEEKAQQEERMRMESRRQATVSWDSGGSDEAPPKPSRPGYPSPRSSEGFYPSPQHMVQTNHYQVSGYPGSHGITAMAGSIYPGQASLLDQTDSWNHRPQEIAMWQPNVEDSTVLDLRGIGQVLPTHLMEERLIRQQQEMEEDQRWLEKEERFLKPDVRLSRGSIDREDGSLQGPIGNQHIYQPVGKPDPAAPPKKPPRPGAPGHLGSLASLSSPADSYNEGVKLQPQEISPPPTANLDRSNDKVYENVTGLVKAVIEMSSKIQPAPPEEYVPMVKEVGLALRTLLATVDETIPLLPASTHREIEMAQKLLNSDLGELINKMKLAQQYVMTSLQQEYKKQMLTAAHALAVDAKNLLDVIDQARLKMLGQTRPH
Chain of Follistatin (Homo sapiens) (P19883 whole entry, looked up): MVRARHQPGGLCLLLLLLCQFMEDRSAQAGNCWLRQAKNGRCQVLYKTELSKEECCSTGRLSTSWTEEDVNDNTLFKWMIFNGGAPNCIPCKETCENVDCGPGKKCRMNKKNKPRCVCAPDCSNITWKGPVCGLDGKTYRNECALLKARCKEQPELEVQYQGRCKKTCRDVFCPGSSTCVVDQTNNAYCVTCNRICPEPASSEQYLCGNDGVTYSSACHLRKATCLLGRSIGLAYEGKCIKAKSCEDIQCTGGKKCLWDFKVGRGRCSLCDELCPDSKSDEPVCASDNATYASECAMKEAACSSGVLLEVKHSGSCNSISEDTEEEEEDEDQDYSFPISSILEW
Chain of Fibroblast growth factor 2 (Homo sapiens) (P09038 whole entry, looked up): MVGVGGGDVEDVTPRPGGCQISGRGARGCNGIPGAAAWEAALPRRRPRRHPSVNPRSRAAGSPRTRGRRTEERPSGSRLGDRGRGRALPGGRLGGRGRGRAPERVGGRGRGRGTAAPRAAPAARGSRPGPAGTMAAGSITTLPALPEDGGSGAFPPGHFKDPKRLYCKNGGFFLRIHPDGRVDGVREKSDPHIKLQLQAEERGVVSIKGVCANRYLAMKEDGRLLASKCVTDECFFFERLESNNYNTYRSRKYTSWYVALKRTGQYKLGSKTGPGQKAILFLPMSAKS

As for `CC(C)CON=C1C[C@@H](O)[C@@H](O)[C@@H]2[C@@H]3C(=O)N(Cc4ccc5c(c4)OCO5)C(=O)[C@@H]3CC[C@@H]12`, the composite z-score turned out to be 0.918 in experiment [1]; 0.245 in [2]; 0.227 in experiment [3]; 0.655 in experiment [4]; 0.0087 in [5]; 1.22 in [6]. The composite z-score was -0.0226 in the experiment with Lefty1 and 0.0667 in [8]. Also, the figures for the z-score in experiment [7] and in [9] were 0.0679 and 0.966 (inactive), respectively.

Regarding `O=C1C=C[C@@H](O)[C@@H]2[C@@H]3C(=O)N(c4cccc(Oc5ccccc5)c4)C(=O)[C@@H]3CC[C@@H]12`, the composite z-score in experiment [1] was 0.959; in experiment [2], 0.548; in experiment [3], -0.183; in [4], -0.127; in experiment [5], 0.464; in experiment [6], -0.196. For the same compound, the composite z-score in the experiment with Lefty1 is 0.478; in experiment [8] it was 0.228. Moreover, the z-score in [7] was -0.774; in experiment [9], -0.57 (inactive).

Consider `COCOc1ccc(Br)cc1C(=O)C=Cc1ccc2c(c1)OCO2`, for which the composite z-score is 0.263 in [1]; -0.396 in experiment [2]; -0.141 in experiment [3]; 0.962 in experiment [4]; 0.516 in [5]; 0.449 in experiment [6]. In addition, the composite z-score in the experiment on Lefty1 came out at 0.471; in experiment [8] it was 0.69. Also, the z-score was 2.57 in experiment [7] and -2.08 (inactive) in [9].

For the compound `C=CC[C@@H]1C=C[C@H](ON=C[C@@H](NS(=O)(=O)c2ccc(C)cc2)[C@H](C)C=CCC(=O)OC)[C@@H](CO)O1`, the composite z-score in experiment [1] is 1.34; in experiment [2], -0.205; in [3], -0.0954; in experiment [4], -0.193; in experiment [5], 0.774; in experiment [6], 0.349. Besides, the composite z-score in the experiment on Lefty1 was found to be 0.625; in [8] it was 0.511. The z-score in experiment [7] was -0.0376; in experiment [9] it was 1.18 (inactive).

Take `COC(=O)CC=C[C@@H](C)[C@@H](C=NOC[C@@H](C)[C@H](OCc1ccccc1)C(C)C)OC`: the composite z-score is 1.86 in experiment [1]; -0.0858 in experiment [2]; 0.0285 in [3]; -0.211 in [4]; 0.088 in experiment [5]; 0.323 in experiment [6]. For the same compound, the composite z-score in the experiment on Lefty1 is 0.419; in experiment [8], -0.307. Also, the z-score was -1.01 in [7] and -0.698 (inactive) in experiment [9].

As to `CCC1=NOC(CCC2CC(OC(=O)NCc3cccc4c3OCO4)CC3(CCCC(COC(=O)NCCc4ccc(Cl)cc4)O3)O2)C1` (stereo not given), the composite z-score was 0.696 in experiment [1]; 0.459 in experiment [2]; -0.123 in experiment [3]; 0.663 in experiment [4]; 0.0801 in [5]; 1.24 in experiment [6]. Besides, the results for the composite z-score (in the experiment with Lefty1; in [8]) were 0.497 and -0.191, respectively. Further, the z-score in experiment [7] was -0.415; in experiment [9] it was 0.74 (inactive).

As to `CCCNC(=O)OC[C@H]1O[C@H](CCON=C[C@@H](C)[C@H](OCc2ccccc2)C(C)C)C=C[C@@H]1Oc1ccc(OC)cc1`, the composite z-score in experiment [1] was 3.25; in experiment [2] it was -0.603; in experiment [3], -0.072; in experiment [4] it was -0.101; in experiment [5], -0.134; in experiment [6], -0.0238. The composite z-score with Lefty1 was 0.401; in experiment [8] it was -0.199. In addition, the z-score is 1.63 in experiment [7] and -1.46 (inactive) in experiment [9].

As for `CON(C)C(=O)c1nnc2c(n1)[nH]c1ccccc12`, the composite z-score stood at 0.459 in [1]; 0.607 in experiment [2]; 0.137 in [3]; 0.471 in experiment [4]; 0.545 in experiment [5]; 0.635 in [6]. Moreover, the figures for the composite z-score (with Lefty1; in [8]) were 0.596 and 0.816, respectively. Besides, the results for the z-score in experiment [7] and in experiment [9] were -0.448 and -2.33 (inactive), respectively.

Turning to `COc1ccc(OC[C@@H](CO)OC)cc1`, the composite z-score in experiment [1] was found to be 0.324; in [2], 0.0896; in experiment [3] it was 0.172; in experiment [4] it was 0.227; in experiment [5], 0.649; in experiment [6], 0.205. Moreover, the results for the composite z-score (in the experiment with Lefty1; in [8]) were 0.356 and -0.254, respectively. Also, the z-score in experiment [7] was 0.754; in experiment [9] it was -0.531 (inactive).

On to `C[C@@H](c1ccccc1)N1C(=O)[C@H]2[C@H]3[C@H](O)[C@H](O)CC(=NOC[C@@H](O)COCc4ccco4)[C@H]3CC[C@H]2C1=O`, for which the composite z-score is 0.0749 in experiment [1]; -1.09 in experiment [2]; -0.546 in experiment [3]; 0.658 in [4]; 1.1 in [5]; 1.36 in experiment [6]. Also, the values for the composite z-score (in the experiment on Lefty1; in experiment [8]) were 1.05 and 0.0723, respectively. Besides, the z-score in experiment [7] was -0.882; in experiment [9] it was 0.997 (inactive).

Regarding `CC(C)CON=C1C[C@@H](O)[C@@H](O)[C@@H]2[C@@H]3C(=O)N([C@@H](C)c4ccccc4)C(=O)[C@@H]3CC[C@@H]12`, the composite z-score is 0.0924 in experiment [1]; 0.124 in experiment [2]; -0.164 in experiment [3]; 0.501 in experiment [4]; -0.319 in experiment [5]; 0.114 in experiment [6]. In addition, the composite z-score in the experiment on Lefty1 is -0.162; in [8], 0.252. In addition, the figures for the z-score in [7] and in [9] were -0.655 and 0.999 (inactive), respectively.

As to `O=C1[C@H]2[C@H]3[C@H](O)[C@H](O)CC(=NO[C@@H]4O[C@H](CO)[C@@H](O)[C@H](O)[C@H]4O)[C@@H]3CC[C@H]2C(=O)N1c1cccc(Oc2ccccc2)c1`, the composite z-score in experiment [1] worked out at 0.13; in [2], 0.542; in experiment [3], 0.0405; in [4], 0.578; in experiment [5] it was 0.858; in experiment [6], 0.948. Also, the composite z-score was 0.879 with Lefty1 and 0.335 in [8]. Besides, the z-score in experiment [7] is -0.728; in experiment [9], 0.825 (inactive).

In the case of `CO[C@H]1COC(=O)CCC[C@H](C)[C@@H](OC)COC(=O)CC=C[C@@H]1C`, the composite z-score was 1.36 in experiment [1]; -0.117 in experiment [2]; -0.246 in experiment [3]; -0.0891 in experiment [4]; 0.393 in [5]; 0.638 in experiment [6]. Also, the composite z-score in the experiment on Lefty1 is 0.562; in experiment [8] it was -0.181. Besides, the z-score in [7] was -0.86; in experiment [9], 0.949 (inactive).

For the compound `CO[C@H]1COC(=O)CC=C[C@@H](C)COC(=O)[C@H]2CCCN2C(=O)CC=C[C@H]1C`, the composite z-score is -0.19 in experiment [1]; -1.54 in experiment [2]; -0.0701 in experiment [3]; -1.05 in [4]; 1.46 in experiment [5]; 1.96 in [6]. In addition, the composite z-score in the experiment with Lefty1 was 1.68; in experiment [8], -0.604. The z-score in experiment [7] was 1.06; in experiment [9] it was -1.32 (inactive).

In the case of `COc1ccc(O[C@H]2C=C[C@@H](c3ccccc3)O[C@@H]2COC(=O)CCC(C)=NOC[C@@H](O)COCc2ccco2)cc1`, the composite z-score in experiment [1] was 0.614; in experiment [2] it was -0.99; in experiment [3], -0.814; in experiment [4], -3.44; in experiment [5], -2.77; in [6], -2.63. The composite z-score in the experiment on Lefty1 is -1.58; in experiment [8] it was -0.674. Besides, the z-score was -0.424 in experiment [7] and -0.49 (inactive) in [9].

Turning to `Cc1cc(C)c(-c2cc([C@H](C)ON=C[C@@H](C)[C@H](OCc3ccccc3)C(C)C)on2)c(C)c1`, the composite z-score in experiment [1] was -0.781; in [2], -1.04; in experiment [3], 0.0063; in experiment [4], -1.82; in experiment [5], -0.158; in experiment [6] it was 0.133. In addition, the composite z-score amounted to 0.116 in the experiment on Lefty1 and 0.528 in [8]. The figures for the z-score in [7] and in experiment [9] were 1.18 and 0.82 (inactive), respectively.

For the compound `CCOC(=O)[C@H](Cc1ccccc1)NC(=O)CCC1CC(OC(=O)NCc2ccc3c(c2)OCO3)CC2(CCCC(COC(=O)NCCc3ccc(Cl)cc3)O2)O1` (stereo not given in full), the composite z-score was 0.0231 in [1]; 0.908 in [2]; 0.762 in experiment [3]; 0.755 in [4]; 0.749 in experiment [5]; 0.303 in experiment [6]. Besides, the composite z-score in the experiment with Lefty1 came out at 1.03; in experiment [8] it was 0.335. Moreover, the z-score was 0.05 in experiment [7] and -0.144 (inactive) in [9].
